# Compound activity deposited in PubChem BioAssay by several laboratories.
# In the library only some 4.2% were active in any assay of this set; here they are far more common.
# ssDAF12 agonist – activates DAF-12 receptor from parasite S. stercoralis; HEK293 ssDAF-12/GRIP1 lit1-tk-luc reporter, luminescence; % of 3 µM dafachronic acid response; activation, % at 6.8 µM; 1% of 370,000 active; AID 652126;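 active = activation above the mean over all tested compounds plus 3 SD, cut at about 0.9% in these data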;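 note: 0% = DMSO-only wells and 100% = 3 µM delta7-dafachronic acid wells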
# hcDAF-12 act – activates DAF-12 receptor from parasite H. contortus. 1.4% of 370,000 active. HEK293 hcDAF-12 lit1-tk-luc reporter, luminescence; 0% DMSO, 100% Δ7-dafachronic acid. AID 652067. activation, % at 6.8 µM;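 active = activation above the mean of all tested compounds plus 3 SD, cut at about 5.5% in these data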;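 note: 100% = response to 3 µM Δ7-dafachronic acid high control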
# Wnt bcat act – activates Wnt/beta-catenin signaling in a reporter cell assay | activator, plate reader | activation, % at 9.35 µM | 1.2% of 300,000 active | AID 743398; in the data active = activation above about 30%, passing the limit was not always enough;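 note: 0% = neutral control wells and 100% = positive control wells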
# esBAF inh – blocks esBAF chromatin remodeling in mouse ES cells; Bmi1-luciferase knock-in reporter, 24 h; 100% = twice the neutral-well signal; reporter increase, % at 12.5 µM; 2% of 350,000 active; AID 602393; in the data active = activation above about 40%;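 note: 0% = median of the plate's neutral control wells and 100% = double that signal; a rise in the Bmi1 reporter signal indicates esBAF inhibition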
# hgDAF-12 ag – hgDAF-12 agonism, primary luciferase screen; activation, % at 6.8 µM; AID 687014; 1.8% of 370,000 active; HEK293 GAL4-hgDAF12 UAS-luciferase reporter, agonist luminescence; normalized to butyrate control;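 active = activation above a cutoff set at the mean of all screened compounds plus 3 SD, cut at about 10% in these data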;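 note: 0% = DMSO wells and 100% = sodium butyrate wells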
# DAX1 StAR inh – inhibitors of DAX1 repression of SF-1 activated StAR promoter. HEK293T StAR-luciferase reporter, SF-1/DAX-1 repression relief. inhibition, % at 6.8 µM. 1.1% of 370,000 active. AID 652010;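 active = inhibition above the mean over all tested compounds plus 3 SD, cut at about 3.6% in these data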;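 note: 0% = DAX-1 cells with DMSO and 100% = cells lacking DAX-1 with DMSO; higher inhibition means more luminescence from relief of DAX-1 repression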
# DAX1 conf – NR0B1 (human) inhibition, confirmation | HEK293T StAR-promoter luciferase reporter, SF-1/DAX-1 repression | inhibition, % at 6.8 µM | 87% of 2,400 active | shares compounds with DAX1 StAR inh;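 active = inhibition above the average of every tested compound plus 3 SD, cut at about 3.8% in these data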;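 note: 0% = DAX-1 cells with DMSO and 100% = no DAX-1 control cells with DMSO; active compounds raise luminescence by relieving repression of the StAR reporter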
# Target sequence (P51843 whole entry, looked up): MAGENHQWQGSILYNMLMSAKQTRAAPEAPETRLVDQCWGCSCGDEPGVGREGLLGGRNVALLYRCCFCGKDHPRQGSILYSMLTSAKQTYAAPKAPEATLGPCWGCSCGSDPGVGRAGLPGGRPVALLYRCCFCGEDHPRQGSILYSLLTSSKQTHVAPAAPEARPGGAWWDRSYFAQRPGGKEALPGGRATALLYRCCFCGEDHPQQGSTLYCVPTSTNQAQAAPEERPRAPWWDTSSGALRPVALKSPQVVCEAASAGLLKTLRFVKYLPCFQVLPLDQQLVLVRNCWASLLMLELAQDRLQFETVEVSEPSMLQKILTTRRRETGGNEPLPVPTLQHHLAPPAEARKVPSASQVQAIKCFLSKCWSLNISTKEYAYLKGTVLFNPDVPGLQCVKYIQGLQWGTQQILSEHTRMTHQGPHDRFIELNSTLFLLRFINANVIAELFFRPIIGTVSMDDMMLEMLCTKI
# SF1 mutant ctr – counter-screen for DAX1 inhibitors: nonselective inhibitors with SF-1 AF2 mutant | inhibition, % at 6.8 µM | 78% of 2,400 active | shares compounds with DAX1 StAR inh | HEK293 StAR-luciferase, luminescence;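 active = inhibition above the mean of all tested compounds plus 3 SD, cut at about 3% in these data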;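 note: 0% = DAX-1 transfected cells with DMSO and 100% = cells without DAX-1 with DMSO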
# LXRb hcDAF ctr – activates human LXR-beta, counter-screen for hcDAF-12 agonists; shares compounds with hcDAF-12 act; HEK293 Gal4-LXR tk-luc reporter, luminescence, 24 h; normalized: DMSO 0%, positive control 100%; activation, % at 6.8 µM; 3,400 tested, under 10 active;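 active = mean percent activation of the reporter above a cutoff set as the average over tested compounds plus their standard deviation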
# hcDAF12 ag – confirmation of H. contortus DAF-12 agonists; shares compounds with hcDAF-12 act; activation, % at 6.8 µM; HEK293 hcDAF-12 lit1-tk-luc reporter, luminescence; % of Δ7-dafachronic acid response; AID 743032; 61% of 3,400 active;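 active = mean activation across triplicate tests above the threshold derived from the earlier primary screen, cut at about 5.5% in these data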;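 note: 0% = DMSO only wells and 100% = 3 µM Δ7-dafachronic acid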
# hgDAF12 conf – hgDAF-12 agonism, confirmation assay; shares compounds with hgDAF-12 ag; HEK293 GAL4-hgDAF12 luciferase reporter, agonist mode; percent of butyrate response; activation, % at 6.8 µM; 80% of 3,300 active; AID 743050;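 active = mean activation over triplicate wells above the hit cutoff derived from the earlier primary screen, cut at about 11% in these data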;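 note: 0% = DMSO low control and 100% = 2 mM sodium butyrate high control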
# LXR ag 2 – counter-screen for DAF-12 agonists: agonists of human LXR-beta; 3,300 tested, under 10 active; HEK293 Gal4-LXR luciferase reporter, 24 h; activation, % at 6.8 µM; shares compounds with hgDAF-12 ag;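 active = mean activation of the triplicate above a set limit carried over from the primary screen, none filed active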
# Numbers without * were called inactive; · = no result given.
SMILES,ssDAF12 agonist,hcDAF-12 act,Wnt bcat act,esBAF inh,hgDAF-12 ag,DAX1 StAR inh,DAX1 conf,SF1 mutant ctr,LXRb hcDAF ctr,hcDAF12 ag,hgDAF12 conf,LXR ag 2
Cc1cc(C(=O)CSc2nncs2)c(C)n1Cc1ccco1,-0.2,4.9,7.0,·,16.2*,4.8*,9.8*,5.3*,·,·,13.2*,0.8
O=C(Nc1ccccc1)c1ccc2ccccc2n1,1.9*,18.5*,-0.7,-1.3,19.4*,5.4*,12.7*,9.8*,1.3,16.3*,22.2*,1.2
O=C(Nc1ccc2c(c1)OCCO2)c1ccc2ccccc2n1,2.7*,21.0*,-0.5,·,20.5*,10.0*,12.7*,8.2*,1.7,15.5*,22.2*,1.3
CNC(=O)c1sc2nc(-c3ccc(OC)cc3)cn2c1C,0.3,9.1*,-3.5,11.1,15.8*,5.7*,10.7*,7.0*,0.7,2.0,13.4*,0.6
CNC[C@@H]1Oc2ccc(NC(=O)Nc3ccccc3)cc2CC(=O)N([C@H](C)CO)C[C@H]1C,·,·,·,1.3,·,·,·,·,·,·,·,·
COc1ccccc1NC(=O)C(C)OC(=O)/C=C/c1ccc2ccccc2n1 (stereo unspecified),-0.7,0.1,-4.1,·,5.4,-0.2,·,·,·,·,·,·
CC(=O)CSc1nc2cc3c(cc2cc1C#N)OCCO3,0.0,11.8*,10.8,·,27.2*,7.9*,13.5*,4.9*,2.1,10.1*,19.4*,1.6
COc1ccc(C#Cc2cnc3c(c2)C(=O)N([C@H](C)CO)C[C@H](C)[C@H](CN(C)C(=O)c2ccccc2F)O3)cc1,·,·,·,-2.0,·,·,·,·,·,·,·,·
N#Cc1cccc(-c2ccc3c(c2)[C@@H]2[C@@H](CCN2S(=O)(=O)c2ccccc2F)[C@@H](CO)N3)c1,·,·,·,-1.4,·,·,·,·,·,·,·,·
Cn1cccc1C(=O)C(=O)Nc1ccc(Cl)cc1,1.4*,11.1*,9.5,13.1,14.3*,5.1*,14.7*,9.2*,1.7,8.6*,20.4*,0.8
CCCCCC(=O)N/N=C(\C)c1ccc(NC(=O)c2ccco2)cc1,-0.8,1.4,·,18.8,9.8,1.1,·,·,·,·,·,·
C[C@H](CO)N1C[C@H](C)[C@H](CN(C)S(=O)(=O)c2cccs2)OCCCC[C@H](C)Oc2ccc(NC(=O)Nc3ccccc3)cc2C1=O,·,·,·,-2.4,·,·,·,·,·,·,·,·
O=C(c1cc2c(ccc3ccccc32)o1)N1CCCCC1,1.2*,6.8*,38.1*,-19.3,18.0*,14.8*,14.6*,8.7*,1.2,4.3,13.8*,0.8
COc1ccccc1S(=O)(=O)N[C@H]1CC[C@H](CCn2cc(C3CC3)nn2)O[C@H]1CO,·,·,·,5.1,·,·,·,·,·,·,·,·
Cc1cc(C)c(C#N)c(SCc2nnc(-c3ccccc3[N+](=O)[O-])o2)n1,0.8,3.8,75.2*,22.6,16.5*,5.1*,17.8*,4.6*,·,·,11.4*,0.9
COc1cc(C(=O)OCC(=O)NCc2ccco2)cc(OC)c1OC,-1.2,-0.6,-3.2,-7.6,-1.1,0.0,·,·,·,·,·,·
Cc1ccnc(NC(=O)COc2ccc3c(c2)CCC3)c1,-0.4,5.2,-19.1,52.9*,13.9*,13.8*,12.2*,4.2*,·,·,12.3*,0.9
Cc1ccc(/C=C(\C#N)C(=O)Nc2ccccn2)o1,0.7,2.7,19.9,62.8*,17.6*,10.7*,10.1*,7.6*,·,·,12.8*,0.8
CCCNC(=O)Nc1ccc2c(c1)C(=O)N(C)C[C@H](OC)[C@@H](C)CN(Cc1cccnc1)[C@H](C)CO2,·,·,·,-1.8,·,·,·,·,·,·,·,·
c1ccc(-c2cn3ccccc3n2)cc1,0.4,8.9*,15.9,0.3,14.5*,5.0*,12.2*,8.7*,1.3,7.4*,15.3*,0.7
COc1ccc(NC(=O)Nc2cccc3c2O[C@@H](CN(C)Cc2ccc(Cl)c(Cl)c2)[C@H](C)CN([C@@H](C)CO)C3=O)cc1,·,·,·,-1.3,·,·,·,·,·,·,·,·
O=C(Nc1ncccc1O)c1ccc2c(c1)OCCO2,1.3*,7.2*,99.3*,10.2,60.2*,32.7*,41.8*,21.8*,1.8,4.0,57.5*,0.8
O=C(/C=C/c1ccco1)N1CCc2ccccc21,1.5*,15.6*,16.8,-21.1,15.8*,10.2*,12.9*,6.4*,1.6,11.4*,20.7*,1.2
C=CCn1c(-c2cccs2)nc2ccccc21,-1.4,-0.6,-2.2,21.5,0.9,1.0,·,·,·,·,·,·
C[C@@H]1CN([C@@H](C)CO)S(=O)(=O)c2ccc(C#CC3CC3)cc2O[C@H]1CN(C)C(=O)c1cnccn1,·,·,·,2.5,·,·,·,·,·,·,·,·
SMILES,ssDAF12 agonist,hcDAF-12 act,Wnt bcat act,esBAF inh,hgDAF-12 ag,DAX1 StAR inh,DAX1 conf,SF1 mutant ctr,LXRb hcDAF ctr,hcDAF12 ag,hgDAF12 conf,LXR ag 2
C=CCNc1nc(-c2cc3ccccc3o2)cs1,1.5*,9.1*,·,·,18.4*,6.5*,14.2*,4.1*,1.6,8.3*,17.8*,0.8
C[C@@H]1CCCCO[C@H](CN(C)C(=O)CCCN(C)C)[C@@H](C)CN([C@H](C)CO)C(=O)c2cc(NS(C)(=O)=O)ccc2O1,·,·,·,-0.2,·,·,·,·,·,·,·,·
N#Cc1c(C#N)c(-c2ccccc2)n(-c2ccc(C(=O)O)cc2)c1N,-0.8,-0.4,·,-2.7,-0.8,-0.4,·,·,·,·,·,·
Cc1cccc(NC(=O)c2cnc3sccn3c2=O)c1,0.9*,6.9*,29.5,-10.4,12.8*,6.5*,11.6*,4.4*,1.6,13.0*,·,·
C/C(=N/N=C1/NC(=O)CC(C(=O)O)S1)c1ccccc1 (stereo unspecified),-1.5,0.9,-2.9,·,2.9,0.1,·,·,·,·,·,·
COc1ccc(N2C(=O)c3ccccc3NC2(C)C)cc1,-0.5,3.4,-1.3,5.2,28.5*,7.6*,2.9,1.2,·,·,9.0,0.2
Cc1ccc(/C(N)=N/OC(=O)c2cccs2)cc1,1.0*,11.6*,53.9*,-4.3,20.6*,6.5*,5.9*,5.1*,1.4,4.8,16.6*,0.8
